Assay outcomes (PubChem BioAssay)
DT40 TDP1 no CPT: qHTS for Inhibitors of human tyrosyl-DNA phosphodiesterase 1 (TDP1): qHTS in cells in absence of CPT | Potency, µM (doses to about 46.2 µM), for the others: top-dose activity change, negative = growth inhibition, usual class: inhibitors | DT40 Tdp1-/- hTDP1 cells, no CPT, ATP luminescence, 48 h | actives 15% (n = 420,000) | AID 686978, 2013; also: potency is read from the fitted curve at half-maximal effect; nearly all actives have a fitted effect of over 55% in size
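Stably hTDP1-transfected Tdp1-null chicken DT40 cells were treated with library compounds minus camptothecin and grown for at least 48 hr at 37 °C, after which cellular ATP was quantified by luminescence.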
IL-1B inflam inh: inflammasome signaling inhibition, IL-1 beta readout. THP-1 LPS/ATP IL-1B secretion, AlphaLISA, 16 h; active compounds read low. activity change, % at 57.5 µM. actives 4.7% (n = 360,000); in the data active = activity change below about -50%; inconclusive = mostly about -30% to -49%
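Secreted IL-1B measured by AlphaLISA bead assay after 16 h compound exposure of THP-1 cells; compounds (final up to 57.5 uM) added 1 h before LPS (250 ng/mL) and ATP (1.25 mM) stimulation; lower signal means less secretion.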
HT1080-NT tox: kills 2HG-producing HT-1080-NT fibrosarcoma cells; AID 686970; HT-1080-NT fibrosarcoma viability, CellTiter-Glo ATP luminescence, 48 h; actives 1.6% (n = 360,000); Potency, µM (series often up to 46.1 µM), for the others: at the highest dose activity, negative = less viability, actives largely listed as cytotoxic;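 also: NT is the 2HG producing partner of a matched IDH1 knockdown line; potency is read from the fitted curve at half-maximal effect; 0% = DMSO-treated cells and -100% = media-only wells without cells; nearly all actives have a fitted effect of over 55% in size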
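Fibrosarcoma NT cells, 750 per well in 5% FBS RPMI, were exposed to compound for 48 hours. Viability: CellTiter-Glo luminescence.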
HT1080 IDH1KD tx: toxicity to HT-1080 IDH1 knockdown cells (counter line); HT-1080 IDH1 knockdown viability, ATP luminescence, 48 h; Potency, µM (series often up to 46.1 µM), inactives show top-dose activity, negative = toxicity, hits mostly cytotoxic; actives 2% (n = 360,000);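 also: potency is read from the fitted curve at half-maximal effect; 0% = DMSO wells and -100% = cell-free medium wells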
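HT-1080-IDH1KD cells (IDH1 knocked down), 750/well in RPMI with 5% FBS, treated with compound 48 h at 37 degrees C. Viability by CellTiter-Glo luminescence, normalised to DMSO and no-cell wells; concentration-response curves classed.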
uPA surface inh: blocks generation of uPA at the cell surface. AID 540303. actives 0.31% (n = 330,000). Potency, µM (series often up to 38.3 µM), for inactives: at the top dose activity change, negative = inhibition, most hits filed as inhibitors. cell surface uPA generation assay, qHTS; active = well fitted inhibition curve with a large enough effect; inconclusive = small, poorly fitted or top-dose-only effect; inactive = no such curve, though single readings can be large or run the other way; tested in mouse RAW 264.7 cells; also: potency is read from the fitted curve at half-maximal effect; nearly all actives have a fitted effect of over 55% in size
DT40 TDP1 CPT: growth inhibition of DT40 Tdp1-/-;hTDP1 cells with camptothecin (screen for TDP1 inhibitors); chicken DT40 Tdp1-/-;hTDP1 cells + 20 nM CPT, ATP luminescence, 48 h; Potency, µM (titrated, usually from 46.2 µM), for the others: at the top dose activity change, negative = growth inhibition, hits mostly inhibitors; actives 12% (n = 420,000); AID 686979; also: potency is read from the fitted curve at half-maximal effect; nearly all actives have a fitted effect of over 55% in size
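Chicken DT40 Tdp1-/- cells complemented with human TDP1, 400 cells/well, exposed to compounds plus 20 nM camptothecin for at least 48 h at 37 C; viability read as ATP content by CellTiter-Glo luminescence.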
An asterisk follows results filed as active; [ ] = remark or other dose. An excerpt weighted towards active compounds, which were near 19% of everything screened. Unless noted, calls follow the shape of the dose curve; as a rule, active = well fitted curve in the direction sought with a large enough effect; inconclusive = small, poorly fitted or top-dose-only effect, or another doubt; inactive = no such curve, though single readings can be large; an effect the other way counts as inactive or inconclusive. Unless noted, % is scaled to controls: 0 for no effect and ±100 for the full control effect.

Screening CCOc1ccc(/C=N/NC(=O)c2nnn(-c3nonc3N)c2CN2CCC(C)CC2)cc1 returned DT40 TDP1 no CPT inconclusive, IL-1B inflam inh -7, HT1080-NT tox 7%, HT1080 IDH1KD tx 11%, uPA surface inh 2% and DT40 TDP1 CPT -22%.
Screening COc1cccc(NC(=O)N(C)C[C@@H]2OCc3cnnn3CCCC(=O)N([C@H](C)CO)C[C@@H]2C)c1 returned DT40 TDP1 no CPT -4%, IL-1B inflam inh 11, HT1080-NT tox 3%, HT1080 IDH1KD tx 5% and DT40 TDP1 CPT 2%.
Screening COc1cc(C(=O)c2ccc3c(c2)OCO3)cc(OC)c1OC returned DT40 TDP1 no CPT 5.2µM*, IL-1B inflam inh 23, HT1080-NT tox inconclusive, HT1080 IDH1KD tx 2.6µM*, uPA surface inh -16% and DT40 TDP1 CPT 2.6µM*.
Screening COc1cc(C(=O)OCCCN(C)C)cc(OC)c1OC returned DT40 TDP1 no CPT -15%, IL-1B inflam inh -7, HT1080-NT tox 25%, HT1080 IDH1KD tx 17%, uPA surface inh -1% and DT40 TDP1 CPT 21%.
Screening COc1cc(NC2CCCCC2O)c2nc(-c3ccc(Cl)cc3)ccc2c1 (configuration not stated) returned DT40 TDP1 no CPT inconclusive, IL-1B inflam inh -24, HT1080-NT tox inconclusive, HT1080 IDH1KD tx inconclusive, uPA surface inh -29% and DT40 TDP1 CPT 21µM*.
`Oc1ccc(Cl)cc1Nc1nc(NCC2CCCO2)c2ccccc2n1` (configuration not stated) gave uPA surface inh -18%.
Screening CN(C(=O)CN1CCN(c2cnn(-c3ccccc3)c(=O)c2Cl)CC1)C1CCS(=O)(=O)C1 (configuration not stated) returned DT40 TDP1 no CPT 3%, IL-1B inflam inh 9, HT1080-NT tox 7%, HT1080 IDH1KD tx 8%, uPA surface inh 2% and DT40 TDP1 CPT -4%.
`CCOC(=O)c1sc(N(Cc2ccccc2)C(=O)CSc2ncn[nH]2)nc1C` gave DT40 TDP1 no CPT inconclusive, IL-1B inflam inh -52*, HT1080-NT tox -20%, HT1080 IDH1KD tx -24%, uPA surface inh -5% and DT40 TDP1 CPT inconclusive.
`CC(=O)NC(c1ccccc1)c1nc(-c2ccc(F)c(Cl)c2)cs1` (configuration not stated) gave DT40 TDP1 no CPT inconclusive, IL-1B inflam inh -14, HT1080-NT tox -8%, HT1080 IDH1KD tx -4% and DT40 TDP1 CPT inconclusive.
For Cc1cccc(CNC(=O)c2ccc3nc(Cc4ccccc4)oc3c2)c1 the results were DT40 TDP1 no CPT 23µM* and DT40 TDP1 CPT 21µM*.
CCN1C[C@@H]2[C@@H]3C(=O)N(C)C(=O)[C@@H]3[C@](CC)(C1=O)N2C(=O)c1ccc(C(C)(C)C)cc1 was read as DT40 TDP1 no CPT -13%, IL-1B inflam inh 19, HT1080-NT tox 26%, HT1080 IDH1KD tx 9%, uPA surface inh 5% and DT40 TDP1 CPT -1%.
For O=C(CN1C(=O)NC2(CCCC2)C1=O)Nc1nc(-c2ccc(F)c(F)c2)cs1 the results were DT40 TDP1 no CPT inconclusive, IL-1B inflam inh -17, HT1080-NT tox -5%, HT1080 IDH1KD tx -3%, uPA surface inh 2% and DT40 TDP1 CPT 12µM*.
Screening Cc1ccc(S(=O)(=O)N2CCC(NC(=O)OC(C)C)CC2)cc1 returned DT40 TDP1 no CPT 3%, IL-1B inflam inh 47, HT1080-NT tox -11%, HT1080 IDH1KD tx -9%, uPA surface inh 7% and DT40 TDP1 CPT 7%.
For C[C@@H]1CN(Cc2ccc3c(c2)CN(Cc2cccn2-c2ccccn2)CCO3)C[C@H](C)O1 the results were DT40 TDP1 no CPT -2% and DT40 TDP1 CPT -5%[9.04 µM].
C=CCn1c(SCC(=O)NCC2CCCO2)nc2scc(-c3ccc(OC)cc3)c2c1=O (configuration not stated) was read as DT40 TDP1 no CPT inconclusive, IL-1B inflam inh 0, HT1080-NT tox -5%, HT1080 IDH1KD tx 0%, uPA surface inh 26% and DT40 TDP1 CPT inconclusive.
For CCN(Cc1nc2ccccc2c(=O)[nH]1)C(=O)c1cccc(NC(=O)c2cccs2)c1 the results were DT40 TDP1 no CPT inconclusive, IL-1B inflam inh 6, HT1080-NT tox -2%, HT1080 IDH1KD tx -15%, uPA surface inh 0% and DT40 TDP1 CPT 12µM*.
Screening CC(=O)CC1c2ccccc2C=C(c2ccsc2)N1c1ccc(-c2cccs2)cc1 (configuration not stated) returned DT40 TDP1 no CPT 10µM*, IL-1B inflam inh 51, HT1080-NT tox 16%, HT1080 IDH1KD tx 4% and DT40 TDP1 CPT 10µM*.
For COc1ccc(C2NC(=O)N(C)C3=C2C(=O)N(c2ccc(C)cc2)C3)cc1 (configuration not stated) the results were DT40 TDP1 no CPT 0% and DT40 TDP1 CPT 9%.
`CCCc1ccc2oc(C(=O)N(C)Cc3nccs3)c(C)c2c1` gave DT40 TDP1 no CPT inconclusive, IL-1B inflam inh -13, HT1080-NT tox inconclusive, HT1080 IDH1KD tx inconclusive, uPA surface inh 0% and DT40 TDP1 CPT inconclusive.
For Cn1c(=O)c2c(-c3ccccc3)n3c(c2n(C)c1=O)C(c1cccc([N+](=O)[O-])c1)Nc1ccccc1-3 (configuration not stated) the results were DT40 TDP1 no CPT inconclusive and DT40 TDP1 CPT 13µM*.
COCCNC(=O)/C(C#N)=C/c1c(N2CCN(c3ccccc3)CC2)nc2c(C)cccn2c1=O was read as DT40 TDP1 no CPT inconclusive, IL-1B inflam inh 71, HT1080-NT tox -1%, HT1080 IDH1KD tx 7%, uPA surface inh -3% and DT40 TDP1 CPT 23µM*.
